Measured values as given in PubChem BioAssay AID1490 (National Center for Advancing Translational Sciences (NCATS), 2009).
Out of some 310,000 compounds screened, about 11,000 (3.5%) were called active. Another 4% or so got no clear call; they are omitted. This is one part of a sample in which actives are shown more often than they occur. Calls follow the shape of the dose curve; as a rule, active = well fitted inhibition curve with a large enough effect; inconclusive = small, poorly fitted or top-dose-only effect, or another doubt; inactive = no such curve, though single readings can be large or run the other way.

target: 4'-phosphopantetheinyl transferase ffp (Bacillus subtilis) (UniProt Q9F4F7); experiment: qHTS Assay for Inhibitors of Bacillus subtilis Sfp phosphopantetheinyl transferase (PPTase); conditions: Biochemical Sfp PPTase activity;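 also: the enzyme is Sfp with the accession as filed and its product quenches rhodamine fluorescence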;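 as to Largest response in the series, negative = inhibition: 0% = enzyme reaction without inhibitor and -100% = no enzyme wells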
Outline: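 Compounds were incubated with enzyme (final 15 nM) for 15 min at room temperature before substrate addition started the reaction. Fluorescence at 525 nm excitation, 598 nm emission was recorded immediately and after 30 minutes.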
Potency is read from the fitted curve at half-maximal effect.

Largest response in the series, negative = inhibition, inactive:
Cc1cccc(C)c1OCC(=O)NC(Cc1c[nH]c2ccccc12)C(=O)O (stereo unspecified) 12.2%, COc1cc(-c2c(-c3ccc4c(c3)OCO4)noc2C)ccc1F -12.4%, COc1cc(C2C(C(=O)c3ccco3)=C(O)C(=O)N2c2cc(C)on2)ccc1OCc1ccccc1 (stereo unspecified) 0.107%, COc1ccc(-c2nnc3ccc(SCc4ccccc4)nn23)cc1 -4.23%, COc1cccc(-c2coc3cc4oc(=O)c(CC(=O)O)c(C)c4cc23)c1 3.72%, Oc1oc(-c2ccccc2Br)nc1/C=N/c1ccccn1 -0.12%, CC(=O)c1ccc(NC(=O)c2ccc(-n3cncn3)c([N+](=O)[O-])c2)cc1 -0.369%, O=C(c1ccccc1F)N1CCN(S(=O)(=O)c2ccc(Br)cc2)CC1 9.87%, COc1ccc(CNC(=O)CCN2C(=O)c3ccccc3C2=O)cc1 10.6%, COc1ccc(N2CCN(S(=O)(=O)c3cc(Br)cnc3N)CC2)cc1 7.84%, NC(N)=N/N=C/c1ccc(Cl)c([N+](=O)[O-])c1 6.82%, O=C(Nc1ccc2nccnc2c1)c1ccco1 15.4%, CCOC(=O)[C@@H]1[C@H]2COc3cc(OC)ccc3[C@H]2N2C(=O)N(c3ccc(F)cc3)C(=O)[C@]12C 11.1%, C/C(=N\NC(=O)C(N)=O)c1ccc2c(c1)OCCO2 -17.8%, O=C(CC1C(=O)NCCN1CC(c1ccccc1)c1ccccc1)NCC1CCOCC1 (stereo unspecified) -5.38%, COc1ccc2[nH]c3c(C)c4cc[n+](C)cc4c(C)c3c2c1 -11.7%, CCOC(=O)c1ccccc1CN1C(=O)c2ccccc2S1(=O)=O -2.27%, Cc1ccc(NC(=O)/C(=C\c2ccccc2)NC(=O)c2ccco2)cc1 12.3%, Cc1c(C(=O)NC(C)C2CC3CCC2C3)cccc1[N+](=O)[O-] (stereo unspecified) 6.2%, COc1ccc(NC(=O)CC(NC(C)c2ccccc2)C(=O)O)cc1 (stereo unspecified) -9.65%, CC[C@]1([C@H]2O[C@@H]([C@@H]3O[C@](O)(CO)[C@@H](C)C[C@H]3C)C[C@H]2C)CC[C@@H]([C@]2(C)CC[C@@]3(C[C@@H](O)[C@@H](C)[C@@H]([C@H](C)[C@H](OC)[C@H](C)C(=O)O)O3)O2)O1 15.5%, CC1(C)CCc2nc(SCc3ccccc3)c(C#N)cc2C1 -5.3%, COC(=O)c1cnn2c(C(F)(F)F)cc(-c3ccco3)nc12 -3.33%, O=C(CCCN1C(=O)/C(=C\c2ccccc2)SC1=S)Nc1ccccc1O 17.9%, CSc1ccc(CCNC(=O)CS(=O)(=O)Cc2nc(-c3ccccc3F)oc2C)cc1 17.7%, CCn1c(SCC(=O)Nc2ccc3c(c2)OCCO3)nnc1C(C)C 18.9%, COc1ccc(N2CCN(S(=O)(=O)c3ccc4c(c3)N(C(C)=O)CCO4)CC2)cc1 11.9%, CCOc1cccc(/C=N/NC(=S)NCCN2CCOCC2)c1O 9.81%, Cn1c(N)c(C(=O)COC(=O)c2cc(C(F)(F)F)nc3c(C(F)(F)F)cccc23)c(=O)n(C)c1=O 13.8%, O=C(O)C1CCN(c2ccc([N+](=O)[O-])cc2[N+](=O)[O-])CC1 13.6%, CC(=O)c1ccc(N2CCN(C(=O)C3CCN(S(=O)(=O)c4ccc5c(c4)CC(C)N5C(=O)C4CC4)CC3)CC2)cc1 (stereo unspecified) -0.0372%, COc1ccc(C)cc1NC(=O)NCCCCc1ccccc1 -4.5%, Cc1cc(C)cc(NC(=O)C2CCN(c3nc(C)cc(C)n3)CC2)c1 9.84%, O=C(Nc1ccc(-n2cccn2)cc1)C1CCN(Cc2ccsc2)CC1 -0.783%, COc1cccc(NC(=O)C(=O)c2cn(CC(=O)N3CCOCC3)c3ccccc23)c1 11.1%, O=C(Nc1nc2c(F)cc(F)cc2s1)C1COc2ccccc2O1 (stereo unspecified) -2.2%, NNC(=O)c1nnn(-c2nonc2N)c1CN1CCCC1 14.1%, COc1ccc(CC(=O)N/N=C/c2cc([N+](=O)[O-])cc(Br)c2O)cc1 23.5%, CCOc1cccc(NC(=O)C2CCCN(S(=O)(=O)c3ccc(OC)cc3)C2)c1 (stereo unspecified) -5.07%, CCc1cccc(NC(=O)CCCN2C(=O)C(c3ccccc3)Oc3cccnc32)c1 (stereo unspecified) 11.6%, COC(CNC(=O)c1ccc2c(c1)ncn2-c1cc(C)cc(C)c1)OC 8.91%, CCN(CC)CCCNC(=O)COc1ccc2oc3c(c2c1)CCCC3 3.63%, O=C(Cn1nc([N+](=O)[O-])nc1Br)NC1CCCCC1 16.4%, O=C(C[n+]1cc(Br)cc2ccccc21)c1ccc(F)cc1 4.07%, COc1ccccc1C1CCN(C(=S)Nc2ccc(Br)cc2)CC1 16.1%, COc1ccc(CCNC(=O)c2cnc(Cl)c(Cl)c2)cc1 9%, C/C(=N\Nc1ncc(Cl)cc1Cl)c1ccc(S(=O)(=O)NCc2ccco2)cc1 -16.4%, COc1ccccc1N1CCN(S(=O)(=O)CCNC(=O)c2ccc(OC(C)C)cc2)CC1 3.56%, CCC(C)Sc1nc2c(cnn2-c2ccc(F)cc2)c(=O)[nH]1 (stereo unspecified) -3.22%, CCN(CC(=O)NCCCN1CCOCC1)S(=O)(=O)c1cc(Cl)ccc1Cl 9.56%, Cc1sc2ncn(CC(=O)NCCCC(=O)N(C)Cc3ccccc3)c(=O)c2c1C 13.5%, Cn1c(=O)n(C)c2cc(S(=O)(=O)Nc3ccc(F)cc3)ccc21 7.57%, CCC(=O)Nc1nc(C)c(C(=O)Nc2cccc(Cl)c2)s1 8.26%, CCOc1ccc(C(=O)CCN2CCOCC2)cc1 -10.8%, O=S(=O)(c1ccc(Br)cc1)c1nc(-c2ccccc2)oc1N1CCOCC1 -5.06%, CCCCN(C)CCCNC(=O)c1cc(-c2cccs2)nc2ccccc12 -6.84%, Cc1cnc(NC(=O)c2ccc(Cl)nc2)s1 3.16%, COC(=O)c1ccc(CN2C(=O)NC(c3ccccc3)(c3ccccc3)C2=O)o1 23.7%, COC(=O)c1sc(=S)n(-c2ccc(Cl)cc2)c1C -2.12%, Cc1cc(N(C)C)nc(Cl)n1 -4.8%, COc1ccc(/C=C2\SC(=S)N(CCC(=O)Nc3cccc(C(=O)O)c3)C2=O)cc1OC -8.44%, O=C(c1cccc([N+](=O)[O-])c1)N1CCN(C(=O)c2ccco2)CC1 3.81%, O=C(CCn1nnc2ccccc21)OCC(=O)c1ccc([N+](=O)[O-])cc1 30.5%, COc1ccc(CCNC(=O)CCc2cn(C)c3ccccc23)c(OC)c1 10.4%, C=CCNc1nnc(C)c2ccccc12 4.78%, CC(=O)Nc1ccc(OCC(=O)NCc2ccc(C)cc2)cc1 11.1%, O=C(c1ccncc1)N1CCC2(CCN(Cc3cc(C(F)(F)F)cc(C(F)(F)F)c3)CC2)CC1 8.21%, CC(C)NS(=O)(=O)c1ccc(OCC(=O)NC2CCCCCC2)cc1 6.32%, COc1ccc(CNc2ncncc2-c2ccccc2OC)c(OC)c1 -6.24%, Cc1cccc(NC(=O)C2CCCN(C(=O)NCc3ccccc3)C2)c1C (stereo unspecified) 5.34%, Cc1csc(-c2nc3ccccc3n2C)n1 -0.542%, C=CCn1c(CNC(=O)c2ccco2)nnc1SCC(=O)c1ccc(OC)cc1 17.3%, O=C(NCc1ccc2c(c1)OCO2)C(=O)NCC1OCCN1S(=O)(=O)c1ccc(F)cc1 (stereo unspecified) 4.15%, O=C(Nc1ccnn1C1CCN(Cc2cccc(OCCO)c2)CC1)C1CCCC1 -0.971%, C=CCn1c(C)cc(C(=O)CN2C(=O)c3ccccc3C2=O)c1C 1.15%, COc1ccc(C2(O)C(=O)Nc3ccccc32)cc1 (stereo unspecified) 5.11%

Potency, active:
O=C(N/N=C/c1ccccn1)c1cccnc1 2 µM, Cc1cccc(CNc2ccnc(-c3cccnc3)n2)c1 79.4 µM, c1ccc(CSc2nnc(-c3ccco3)c(-c3ccco3)n2)cc1 35.5 µM, O=[N+]([O-])c1ccc(N/N=C2/CCCCC2c2ccccn2)c([N+](=O)[O-])c1 (stereo unspecified) 35.5 µM, CCCOc1ccc(C2c3c(oc4cc(C)c(C)cc4c3=O)C(=O)N2CCCN2CCOCC2)cc1 (stereo unspecified) 50.1 µM, c1ccc2c(C[n+]3csc4ccccc43)cccc2c1 44.7 µM, CCc1ccc(-c2cc(C(=O)NCc3ccco3)c3ccccc3n2)s1 31.6 µM, COc1c2c(cc3occ(-c4ccc5c(c4)OCO5)c(=O)c13)OC(C)(C)C=C2 39.8 µM, CC1(C)CC(=O)c2cnc3nc4ccccc4n3c2C1 50.1 µM, CC(=O)N1CC[n+]2c(-c3ccc([N+](=O)[O-])cc3)csc21 5.62 µM, Cc1ccc(C(=O)O)cc1NC(=O)c1ccc(Cn2nc(C)c(Cl)c2C)o1 56.2 µM, COc1ccc(CCNCc2c(-c3ccccc3)n(C)c3ccccc23)cc1 79.4 µM, CCOC(=O)C1(Cc2cccc(OC)c2)CCN(C(C)CC(C)(C)O)CC1 (stereo unspecified) 35.5 µM, Clc1ccccc1CSc1nnc(-c2ccco2)c(-c2ccco2)n1 20 µM, Cc1ccc(/C=C(\C#N)C(=O)Nc2cccc3ncccc23)o1 8.91 µM, O=C(Nc1nc(-c2ccncc2)cs1)C1COc2ccccc2O1 (stereo unspecified) 8.91 µM, CSc1c(SCc2ccccc2)cnn(Cc2ccccc2)c1=O 44.7 µM, Cc1cccc(Oc2c([N+](=O)[O-])c(=O)n(C)c3ccccc23)c1 6.31 µM, Cc1nnc(N/N=C/C2CC=CCC2)[nH]c1=O (stereo unspecified) 79.4 µM, COC(=O)CNC(c1ccccc1Cl)c1cc(Br)ccc1NC(=O)CCN1CCOCC1 (stereo unspecified) 56.2 µM
